Where “and” joins values, the source holds several entries; their conditions need not be identical. Equal entries are not always repeated. Inconclusive results are not listed. A structure can be active in one record and inactive in another. Calls of active or inactive are those of the source. Unless noted, the call rests on the fitted dose curve.

Experiment [1] is described as follows: Nuclear factor erythroid 2-related factor 2/antioxidant responsive element (Nrf2/ARE) small molecule agonists: luciferase reporter gene qHTS assay in human keratinocytes (AID 1919969; further: nearly all actives have a fitted effect of over 35% in size; further: potency means the concentration at half of the fitted maximal effect). (In a reporter assay the amount or activity of a reporter protein is the signal.)
Experiment [2] deals with Gonadotropin-releasing hormone receptor (Homo sapiens) (UniProt P30968). Put plainly: Human gonadotropin-releasing hormone receptor (GnRHR) small molecule agonists, calcium flux assay in GnRHR-HEK293 cells (AID 1920063). Further: nearly all actives have a fitted effect of over 35% in size. The procedure, abridged:
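We seeded human GnRHR-expressing HEK293 cells for 18 hours, loaded them with calcium dye for an hour at 37 C, added test compounds, and recorded fluorescence intensity kinetically for three minutes.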
On the technique in general: Calcium flux is commonly read through the fluorescence of an indicator in the cells.

In experiment [3] the target is KiSS-1 receptor (Homo sapiens) (UniProt Q969F8). Put plainly: Human kisspeptin (KISS1R) small molecule agonists, calcium flux assay in KISS1R-HEK293 cells (AID 1920064; active means well fitted activation curve with a large enough effect in the repeat runs). The method, boiled down: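 Kinetic calcium assay, 1 s sampling over 3 min at Ex/Em 480/540, in HEK293 cells engineered with human KISS1R; compounds delivered in DMSO after 1 h dye loading.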
Experiment [4] can be described thus: G protein-coupled receptor (GPCR) small molecule agonists, calcium flux assay: HEK293 wild type cell line counter screen (AID 1920065). The procedure, abridged:
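Calcium-sensitive dye, loaded 1 h at 37 C into cells cultured 18 h, reports compound-evoked calcium release as fluorescence (Ex/Em 480/540), measured over 3 min. Agonist mode; 15-point titrations, triplicate.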

Experiment [5] is described as follows: p53 small molecule agonists, cell-based qHTS assay with human liver microsomes (AID 1963577).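 Further: p53 response element beta-lactamase reporter cells with liver microsomes plus NADPH.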 The method, boiled down: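 With metabolic activation: human liver microsomes (0.5 mg/mL final) plus NADPH (0.5 mg/mL final) added alongside compounds to p53RE-bla cells; 16 h 37 C exposure; beta-lactamase read by LiveBLAzer fluorescence.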
Experiment [6] is described as follows: p53 small molecule agonists, cell-based qHTS assay with rat liver microsomes (AID 1963578). The procedure, abridged:
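Metabolic activation by rat liver microsomes and NADPH, each 0.5 mg/mL final, added right after compounds to p53RE-bla reporter cells (4,000/well, plated 5 h earlier). 16 h at 37 C, then LiveBLAzer substrate for 2 h at room temperature in the dark; fluorescence read-out.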
For orientation: Quantitative high-throughput screening tests each substance at several concentrations.

A short description of experiment [7]: p53 small molecule agonists, cell-based qHTS assay with human liver microsomes: qHTS cell viability counter screen (AID 1963579). Further: nearly all actives have a fitted effect of over 45% in size. The method, boiled down:
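Metabolic activation used human liver microsomes and NADPH, both 0.5 mg/mL final, over 16 hours at 37 C on p53RE-bla cells (4,000/well). Cytotoxicity measured by CellTiter-Glo luminescence, 30 min at room temperature.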

Experiment [8] in a line: p53 small molecule agonists, cell-based qHTS assay with rat liver microsomes: qHTS cell viability counter screen (AID 1963580). Further: nearly all actives have a fitted effect of over 45% in size. The method, boiled down:
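p53RE-bla HCT-116 cells were exposed 16 h at 37 C to compounds with rat liver microsomes (0.5 mg/mL) and NADPH (0.5 mg/mL). Viability was measured in the same wells as ATP content by CellTiter-Glo luminescence.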

Experiment [9] is described as follows: p53 small molecule agonists, cell-based qHTS assay: qHTS cell viability counter screen (AID 1963581). Further: nearly all actives have a fitted effect of over 45% in size. The method, boiled down: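 Following 5 h attachment, HCT-116 p53RE-bla cells took up compound for 16 h at 37 C; the reporter was read with B/G FRET substrate (2 h RT), and viability then via CellTiter-Glo ATP luminescence.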
Experiment [10] can be described thus: p53 small molecule agonists, cell-based qHTS assay (AID 1963582; active means well fitted activation curve with a large enough effect in the signal ratio in the repeat runs, not every such curve was filed as active; the % refers to the signal ratio). The method, boiled down: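 In this cell-based concentration-response screen, a p53 response element drives beta-lactamase; cells received DMSO-borne compounds after 5 h culture and were incubated a further 16 h before FRET substrate development.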
Experiment [11] concerns the target 5-hydroxytryptamine receptor 2A (Homo sapiens) (UniProt P28223). The experiment in a line: 5-hydroxytryptamine receptor 2A (HTR2A) small molecule antagonists, cell-based qHTS assay (AID 1963586). Further: nearly all actives have a fitted effect of over 45% in size. The method, boiled down:
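Antagonist-mode intracellular calcium assay: DOI (4 nM) added after 5 min compound pre-incubation at room temperature to dye-loaded HTR2A-CHO cells. Fluorescence followed for 3 min, sampled every second.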

Experiment [12] deals with Muscarinic acetylcholine receptor M1 (Homo sapiens) (UniProt P11229). The experiment in a line: Cholinergic receptor muscarinic 1 (CHRM1) small molecule antagonists, cell-based qHTS assay (AID 1963588). Further: nearly all actives have a fitted effect of over 40% in size. The method, boiled down: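 CHRM1-CHO calcium-flux assay, antagonist mode. Cells were seeded 18 h, dye-loaded 1 h at 37 C and given compound for 5 min at RT, then acetylcholine was added at 50nM. FDSS fluorescence was read 3 min; 15 concentrations, three runs.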

Experiment [13] shares this target. Put plainly: Cholinergic receptor muscarinic 1 (CHRM1) small molecule agonists, cell-based qHTS assay (AID 1963589). Further: nearly all actives have a fitted effect of over 35% in size. The method, boiled down: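 Measures agonist-induced intracellular calcium rise. Stable human CHRM1 CHO line, 1 h dye load at 37 C, compounds from DMSO, kinetic fluorescence read.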
A short description of experiment [14]: cAMP Responsive Elements (CRE) small molecule agonists, cell-based qHTS assay (AID 1963590). The procedure, abridged:
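A CRE-responsive beta-lactamase reporter in HEK 293T cells was used. Treatment ran 3 h at 37 C; detection used LiveBLAzer B/G FRET substrate for 2 h at room temperature.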

A short description of experiment [15]: cAMP Responsive Elements (CRE) small molecule antagonists, cell-based qHTS assay (AID 1963591; active means well fitted inhibition curve with a large enough effect in the signal ratio in the repeat runs, not every such curve was filed as active; the % refers to the signal ratio). The procedure, abridged: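 HEK293T cells carrying a CRE-driven beta-lactamase reporter receive compound and NKH477 (0.25 uM final) for 3 h. Fluorescence from LiveBLAzer B/G FRET substrate is read after 2 h at room temperature.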
Experiment [16] addresses Beta-2 adrenergic receptor (Homo sapiens) (UniProt P07550). The experiment in a line: Adrenergic beta2 receptor (ADRB2) small molecule antagonists, cell-based qHTS assay (AID 1963592). Further: series mostly up to about 92 µM; nearly all actives have a fitted effect of over 50% in size. The procedure, abridged:
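Cells (CHO, stable ADRB2 overexpression) incubated 18-20hr at 37C; compounds added from DMSO; agonist mix (1nM isoproterenol, 100uM IBMX, 25uM Ro-20-1724) added; 0.5hr RT; d2-cAMP and anti-cAMP-cryptate added; 1hr RT; 665/615 nm read.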

For experiment [17], the target named is D(2) dopamine receptor (Homo sapiens) (UniProt P14416). The experiment in a line: Dopamine D2 receptor (DRD2) small molecule agonists, cell-based qHTS assay (AID 1963594). Further: nearly all actives have a fitted effect of over 35% in size. The procedure, abridged:
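HEK293 cells stably expressing human DRD2, pre-treated with PDE inhibitor Ro20-1724 (0.1 mM final) and compound 10 min at room temperature, then stimulated with NKH477 (200nM […]) for 30 min. cAMP read by HTRF (665/620 nm).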

Experiment [18] has the same target. The experiment in a line: Dopamine D2 receptor (DRD2) small molecule antagonists, cell-based qHTS assay (AID 1963595; active means well fitted inhibition curve with a large enough effect in the signal ratio in the repeat runs, with a control signal flat; the % refers to the signal ratio; further: potency means the concentration at half of the fitted maximal effect). The procedure, abridged: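 Readout: HTRF cAMP, cAMP-d2 competing with cellular cAMP for anti-cAMP cryptate, read after 1 h. Cells: DRD2-HEK293. Conditions: 0.1 mM Ro20-1724, 12 nM quinpirole, 200 nM NKH477, 30 min RT.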
Experiment [19] addresses Beta-2 adrenergic receptor (Homo sapiens) (UniProt P07550). The experiment in a line: Adrenergic beta2 receptor (ADRB2) small molecule agonists, cell-based qHTS assay (AID 1963593).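 Further: CHO cells stably overexpressing human ADRB2.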 The method, boiled down: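 CHO cells stably over-expressing ADRB2 were plated overnight at 37C, then dosed with compounds plus a stimulation mix containing 100uM IBMX and 25uM Ro-20-1724 for 0.5hr at room temperature. cAMP was measured by HTRF competition, 1hr.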

The target of experiment [20] is 5-hydroxytryptamine receptor 2A (Homo sapiens) (UniProt P28223). Put plainly: 5-hydroxytryptamine receptor 2A (HTR2A) small molecule agonists, cell-based qHTS assay (AID 1963587). Further: nearly all actives have a fitted effect of over 30% in size. The procedure, abridged: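 CHO cells stably expressing human HTR2A, plated 18 h, loaded with calcium dye 1 h at 37 C. Agonist mode: compounds added and intracellular calcium fluorescence recorded kinetically for 2 min at 1 sec intervals.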
Sequence of 5-hydroxytryptamine receptor 2A (Homo sapiens) (P28223 whole entry, looked up): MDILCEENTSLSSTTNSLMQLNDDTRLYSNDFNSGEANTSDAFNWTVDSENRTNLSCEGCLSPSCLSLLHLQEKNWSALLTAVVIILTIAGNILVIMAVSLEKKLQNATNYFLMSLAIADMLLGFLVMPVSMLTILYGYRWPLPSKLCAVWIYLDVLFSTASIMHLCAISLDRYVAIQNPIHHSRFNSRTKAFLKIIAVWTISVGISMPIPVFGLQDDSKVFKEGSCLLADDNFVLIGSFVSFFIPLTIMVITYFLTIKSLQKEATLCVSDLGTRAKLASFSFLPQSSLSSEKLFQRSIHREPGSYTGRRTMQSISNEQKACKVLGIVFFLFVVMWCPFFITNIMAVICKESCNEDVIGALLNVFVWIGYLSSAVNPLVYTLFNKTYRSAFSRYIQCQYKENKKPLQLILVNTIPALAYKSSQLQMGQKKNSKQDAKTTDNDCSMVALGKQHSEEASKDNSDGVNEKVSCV

Sequence of D(2) dopamine receptor (Homo sapiens) (P14416 whole entry, looked up): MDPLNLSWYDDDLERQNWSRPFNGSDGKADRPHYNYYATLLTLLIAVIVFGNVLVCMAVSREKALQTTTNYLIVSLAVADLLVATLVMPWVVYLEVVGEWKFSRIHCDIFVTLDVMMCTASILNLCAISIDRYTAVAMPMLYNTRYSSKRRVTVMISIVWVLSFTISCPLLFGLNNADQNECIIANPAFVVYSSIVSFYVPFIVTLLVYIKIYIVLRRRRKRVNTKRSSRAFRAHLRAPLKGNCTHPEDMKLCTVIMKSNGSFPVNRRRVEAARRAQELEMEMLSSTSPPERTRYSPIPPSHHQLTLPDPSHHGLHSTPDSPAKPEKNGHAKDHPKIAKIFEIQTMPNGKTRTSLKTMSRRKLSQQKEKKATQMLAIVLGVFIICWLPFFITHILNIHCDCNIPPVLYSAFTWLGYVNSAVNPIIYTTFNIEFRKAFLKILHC
Sequence of Gonadotropin-releasing hormone receptor (Homo sapiens) (P30968 whole entry, looked up): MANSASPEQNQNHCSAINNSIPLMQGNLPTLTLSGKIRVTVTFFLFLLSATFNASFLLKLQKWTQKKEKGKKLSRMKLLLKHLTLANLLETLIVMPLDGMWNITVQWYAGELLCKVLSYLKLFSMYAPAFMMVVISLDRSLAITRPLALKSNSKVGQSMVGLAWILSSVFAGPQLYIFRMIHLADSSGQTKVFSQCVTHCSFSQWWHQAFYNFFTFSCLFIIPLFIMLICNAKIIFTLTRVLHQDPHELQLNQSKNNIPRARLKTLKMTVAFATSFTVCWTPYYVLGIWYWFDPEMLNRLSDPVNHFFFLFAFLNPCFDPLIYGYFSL
Sequence of Beta-2 adrenergic receptor (Homo sapiens) (P07550 whole entry, looked up): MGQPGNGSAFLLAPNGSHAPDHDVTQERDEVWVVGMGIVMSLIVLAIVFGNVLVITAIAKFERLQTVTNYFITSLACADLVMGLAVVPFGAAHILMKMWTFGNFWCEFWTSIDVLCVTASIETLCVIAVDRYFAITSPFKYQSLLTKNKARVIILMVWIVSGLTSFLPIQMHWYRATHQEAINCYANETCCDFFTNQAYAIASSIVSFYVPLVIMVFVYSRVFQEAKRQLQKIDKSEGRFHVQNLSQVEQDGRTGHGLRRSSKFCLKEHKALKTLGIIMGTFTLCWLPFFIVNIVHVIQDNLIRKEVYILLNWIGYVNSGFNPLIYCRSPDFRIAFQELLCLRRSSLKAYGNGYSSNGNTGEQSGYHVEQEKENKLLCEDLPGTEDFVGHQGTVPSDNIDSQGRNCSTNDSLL
Sequence of KiSS-1 receptor (Homo sapiens) (Q969F8 whole entry, looked up): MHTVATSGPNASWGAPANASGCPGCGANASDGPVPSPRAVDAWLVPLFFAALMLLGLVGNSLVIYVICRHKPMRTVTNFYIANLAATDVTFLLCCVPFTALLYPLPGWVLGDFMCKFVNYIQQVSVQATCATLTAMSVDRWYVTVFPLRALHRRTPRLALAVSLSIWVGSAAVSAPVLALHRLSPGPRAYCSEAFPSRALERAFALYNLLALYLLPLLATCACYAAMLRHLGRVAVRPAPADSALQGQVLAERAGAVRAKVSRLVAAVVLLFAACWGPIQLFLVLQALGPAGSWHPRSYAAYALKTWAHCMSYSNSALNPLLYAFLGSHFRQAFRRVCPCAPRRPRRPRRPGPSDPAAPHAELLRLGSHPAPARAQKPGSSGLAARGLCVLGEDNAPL
Sequence of Muscarinic acetylcholine receptor M1 (Homo sapiens) (P11229 whole entry, looked up): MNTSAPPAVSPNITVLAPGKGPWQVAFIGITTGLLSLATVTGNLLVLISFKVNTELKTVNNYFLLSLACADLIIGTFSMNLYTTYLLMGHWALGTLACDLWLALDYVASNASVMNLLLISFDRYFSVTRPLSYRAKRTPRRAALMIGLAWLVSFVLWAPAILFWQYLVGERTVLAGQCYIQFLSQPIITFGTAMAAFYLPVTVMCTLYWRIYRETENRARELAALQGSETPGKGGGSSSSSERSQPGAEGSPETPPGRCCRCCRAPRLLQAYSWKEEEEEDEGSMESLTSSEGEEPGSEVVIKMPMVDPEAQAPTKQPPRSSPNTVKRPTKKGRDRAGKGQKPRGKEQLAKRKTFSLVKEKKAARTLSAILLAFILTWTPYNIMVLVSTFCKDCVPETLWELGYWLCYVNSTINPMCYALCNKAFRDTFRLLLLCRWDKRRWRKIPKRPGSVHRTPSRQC

Take `CCCCOC(=O)c1ccccc1C(=O)OCC(CC)CCCC` (stereo unspecified): the Potency in experiment [1] was 43.3 µM (active). For the same molecule, the Potency entry in [2], in experiment [3], in [4], in experiment [5], in [6] and in experiment [7] was “inactive” in each case. The Potency entry in [8], in experiment [9], in experiment [10], in experiment [11], in [12] and in experiment [13] was “inactive” each time. Further, the Potency result in experiment [14], in experiment [15], in experiment [16], in [17] and in [18] was “inactive” each time.
For the molecule `COc1cc(/C=C/c2ccccc2)oc(=O)c1`, the Potency entry in experiment [4], in experiment [7], in experiment [8], in [9], in [11] and in experiment [12] was “inactive” in each case. For the same molecule, the Potency result in experiment [13], in experiment [16], in experiment [17] and in [18] was “inactive” each time.
`O=C1c2ccccc2C(=O)N1SC1CCCCC1`: the Potency in [1] was 21.7 µM (active) and 24.3 µM (active). Further, the Potency result in [2], in experiment [3], in experiment [4], in experiment [5], in experiment [6] and in experiment [7] was “inactive” each time. Further, the Potency entry in experiment [8], in [9], in experiment [10], in experiment [11], in [12] and in [15] was “inactive” each time. Further, the Potency entry in experiment [16], in experiment [19], in experiment [17] and in [18] was “inactive” in each case.
On to `CN(C/C=C/c1ccccc1)Cc1cccc2ccccc12`, for which the Potency entry in experiment [1], in experiment [2], in [3], in experiment [4], in experiment [5] and in experiment [6] was “inactive” throughout. Moreover, the Potency result in [7], in experiment [8], in experiment [9], in [10], in experiment [20] and in [12] was “inactive” in each case. The Potency entry in [13] and in experiment [16] was “inactive” each time. Besides, the Potency in experiment [18] was 6.68 µM (active).
As to `CCc1ccc(C(c2ccc(CC)cc2)C(Cl)Cl)cc1`, in experiment [1], the Potency entry was “inactive and 27.3 µM (active)”. Besides, the Potency entry in experiment [2], in experiment [3], in experiment [4], in experiment [5], in experiment [6] and in [7] was “inactive” throughout. For the same molecule, the Potency entry in [8], in experiment [9], in [10], in experiment [11], in experiment [20] and in experiment [12] was “inactive” each time. The Potency result in experiment [13], in experiment [14], in [15], in [16], in experiment [19] and in [17] was “inactive” in each case. In experiment [18], the Potency result is “inactive”.
With `Cc1onc(-c2c(Cl)cccc2Cl)c1C(=O)N[C@@H]1C(=O)N2[C@@H]1SC(C)(C)[C@@H]2C(=O)O`, the Potency entry in experiment [1], in experiment [2], in [3], in experiment [4], in [5] and in experiment [6] was “inactive” throughout. In addition, the Potency entry in experiment [7], in experiment [8], in [9], in experiment [10], in experiment [11] and in experiment [20] was “inactive” throughout. The Potency entry in experiment [13], in experiment [14], in experiment [15], in experiment [16], in [17] and in experiment [18] was “inactive” in each case.
As for `O=C1Nc2ccc(Cl)cc2[C@@](C#CC2CC2)(C(F)(F)F)O1`, the Potency entry in [1], in experiment [2], in experiment [3], in [4], in experiment [5] and in experiment [6] was “inactive” in each case. Moreover, the Potency entry in experiment [7], in experiment [8], in [9], in experiment [10], in experiment [12] and in experiment [13] was “inactive” each time. In experiment [16], the Potency entry is “inactive”.

(Values after PubChem BioAssay (Tox21).)
